In PubChem BioAssay:
Active and inactive are the calls of the source. No rule for the calls is given here.

These compounds were tested against Protein kinase 7 (PK7), Plasmodium falciparum 3D7 (PF3D7_0213400) (UniProt Q7YTF7) (assay: inhibition of Plasmodium PK7 catalytic activity – biochemical, TCAMS antimalarial set, Kinase-Glo luminescence (AID 1159587)). Conditions: recombinant PfPK7, Kinase-Glo ATP depletion luminescence.
Chain of Protein kinase 7 (PK7), Plasmodium falciparum 3D7 (PF3D7_0213400) (Q7YTF7 1-343): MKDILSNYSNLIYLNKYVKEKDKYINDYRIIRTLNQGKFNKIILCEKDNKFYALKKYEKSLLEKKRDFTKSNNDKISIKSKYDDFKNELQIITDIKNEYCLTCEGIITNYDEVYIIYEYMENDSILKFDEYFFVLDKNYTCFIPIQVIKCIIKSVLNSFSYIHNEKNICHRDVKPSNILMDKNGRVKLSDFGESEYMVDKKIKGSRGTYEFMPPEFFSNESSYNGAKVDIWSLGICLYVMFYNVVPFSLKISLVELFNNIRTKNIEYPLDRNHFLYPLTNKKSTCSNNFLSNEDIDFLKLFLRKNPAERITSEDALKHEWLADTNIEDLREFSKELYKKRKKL

outcome, inactive:
c1ccc2[nH]c(CN(Cc3nc4ccccc4[nH]3)Cc3nc4ccccc4[nH]3)nc2c1, COc1cc2ccccc2cc1OCCCN1CCN(CC(c2ccc(F)cc2)N2CCN(C(C)C)CC2)CC1 (stereo not given), COc1ccc(CCNCCCCCNCCCc2ccc(Cl)cc2)cc1OC, Clc1cc(Cl)cc(Nc2ccnc(Nc3cc(Cl)cc(Cl)c3)n2)c1, CC(C)(C)C(=O)Oc1ccc(CC2NCCc3cc(OC(=O)C(C)(C)C)c(OC(=O)C(C)(C)C)cc32)cc1OC(=O)C(C)(C)C (stereo not given), CSc1ccc(NC(=O)Nc2cc(C)nc3ccccc23)cc1, Cc1cc(C2CCN(CCCCNC(=O)c3ccc(-c4ccc(C(F)(F)F)cc4)cc3)CC2)c(C)cc1OCC(N)=O, COc1ccc(NC(=O)CCNc2cc(C)nc(NCc3ccccc3C)n2)cc1, O=C(NCC1CCC(C(=O)O)CC1)c1ccc(/C=C/C(=O)N2CCc3ccccc3C2c2ccc3c(c2)OCO3)cc1 (stereo not given), O=C(C=Cc1cn(-c2ccccc2)nc1-c1ccccc1)N1CCN(c2ccncc2)CC1, O=c1ccc2ncc(Cl)c3c2n1CC3CN1CCC(NCc2cc3c(cn2)OCCO3)CC1 (stereo not given), CC(C)NCc1ccc(-c2ccc(CN3CCCC(c4ccccc4)C3)cc2)c(C(=O)NC2Cc3ccccc3C2)c1 (stereo not given), O=C(Nc1ccc(-c2nc3ccccc3[nH]2)cc1)C1CCCN(C2CCC2)C1 (stereo not given), CCOC(=O)C(Oc1ccc2ccccc2c1)C(=O)OCC, CC(C)CNC(=S)N1CCCN(c2nc3ccc(Cl)cc3s2)CC1, O=C(CCc1ccccc1)NC(c1ccc(Cl)cc1)c1ccc2cccnc2c1O (stereo not given), O=C(Nc1cccc(-c2cccc(-c3nc4ccc(C(F)(F)F)cc4[nH]3)c2)c1)c1ccoc1, COc1cc2nccc(Nc3cc(C)cc(O)c3)c2cc1OC, O=C(NC1CCN(CCC[C@]2(c3ccc(Cl)c(Cl)c3)CCCN(C(=O)c3ccccc3)C2)CC1)c1ccc(Cl)cc1, COc1cc(C)cc(CN2CCC(Cc3ccccc3)CC2)c1O, Cc1ccc(-n2c(Cc3cccc4ccccc34)nnc2SCCC#N)c(C)c1, O=C(NC1CCN(c2ccnc3cc(Cl)ccc23)C1)c1ccc(C(F)(F)F)cc1 (stereo not given), O=C(Nc1cccc(-c2cccc(-c3ccc(F)cc3)n2)c1)c1ccc([N+](=O)[O-])o1, Nc1ncc(-c2ccc(NC(=O)Nc3cc(C(F)(F)F)ccc3F)cc2)c(N)n1, Nc1ncnc2nc(-c3ccc(F)cc3)cc(-c3ccc(NC(=O)c4ccccc4)cc3)c12
